High-throughput results (PubChem BioAssay)
DAX1 inh-1: NR0B1 (DAX1) inhibition; P51843; HEK293 Gal4-DAX1 luciferase reporter, luminescence; inhibition, % at 6.75 µM; 340,000 tested, 0.99% active;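 active = inhibition above the mean over all tested compounds plus 3 SD, cut at about 4.2% in these data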;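 note: 0% = DAX1-transfected cells with DMSO and 100% = empty-vector control cells with DMSO; inhibition shows as a rise in luminescence from relieved DAX1 repression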
Target sequence (P51843 207-470 limits assumed): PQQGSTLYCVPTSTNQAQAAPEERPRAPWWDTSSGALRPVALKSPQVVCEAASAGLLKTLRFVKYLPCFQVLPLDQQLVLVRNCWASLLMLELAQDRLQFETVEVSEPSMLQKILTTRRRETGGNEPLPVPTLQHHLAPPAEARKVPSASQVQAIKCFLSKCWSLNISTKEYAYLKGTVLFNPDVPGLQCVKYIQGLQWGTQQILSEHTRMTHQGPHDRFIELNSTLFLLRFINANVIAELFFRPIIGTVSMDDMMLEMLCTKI
DAX1 inh-2: blocks DAX1 repression of SF-1 activated StAR promoter. HEK293T StAR-luciferase reporter, SF-1/DAX-1 repression relief. inhibition, % at 6.8 µM. 370,000 tested, 1.1% active. AID 652010;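 active = inhibition above the mean over all tested compounds plus 3 SD, cut at about 3.6% in these data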;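 note: 0% = DAX-1 cells with DMSO and 100% = cells lacking DAX-1 with DMSO; higher inhibition means more luminescence from relief of DAX-1 repression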
hgDAF12 agonist: activates the H. glycines DAF-12 receptor ligand-binding domain; HEK293 GAL4-hgDAF12 UAS-luciferase reporter, agonist luminescence; normalized to butyrate control; activation, % at 6.8 µM; 370,000 tested, 1.8% active; AID 687014;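 active = activation above a cutoff set at the mean of all screened compounds plus 3 SD, cut at about 10% in these data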;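 note: 0% = DMSO wells and 100% = sodium butyrate wells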
ssDAF12 agonist: S. stercoralis DAF-12 activation, primary screen. AID 652126. activation, % at 6.8 µM. 370,000 tested, 1% active. HEK293 ssDAF-12/GRIP1 lit1-tk-luc reporter, luminescence; % of 3 µM dafachronic acid response;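 active = activation above the mean over all tested compounds plus 3 SD, cut at about 0.9% in these data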;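 note: 0% = DMSO-only wells and 100% = 3 µM delta7-dafachronic acid wells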
hcDAF-12 act: activates DAF-12 receptor from parasite H. contortus; activation, % at 6.8 µM; AID 652067; HEK293 hcDAF-12 lit1-tk-luc reporter, luminescence; 0% DMSO, 100% Δ7-dafachronic acid; 370,000 tested, 1.4% active;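 active = activation above the mean of all tested compounds plus 3 SD, cut at about 5.5% in these data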;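 note: 100% = response to 3 µM Δ7-dafachronic acid high control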
Starred values were filed as active, the others as inactive; / = no result given. Only some compounds are listed: those with a hit (about 4.1% of all), similar ones and a draw of the others.

SMILES	DAX1 inh-1	DAX1 inh-2	hgDAF12 agonist	ssDAF12 agonist	hcDAF-12 act
CN1OC[C@@H]2CN(Cc3ccc4c(c3)OCO4)[C@H](c3ccc(-n4ccnc4)cc3)C[C@@H]21	/	-0.4	-0.8	0.2	-1.1
C[C@H](O)[C@@H]1C(=O)N2CCc3c([nH]c4c(-c5ccc6c(c5)OCO6)cccc34)[C@@H]2C[C@@H]1N(C)C(=O)NC1CCCCC1	/	-0.3	0.6	-1.1	-3.2
O=C(NCc1ccc(F)cc1)c1ccc2c(=O)n3c(nc2c1)CCCCC3	5.0*	-0.7	-1.5	-1.3	0.6
COC(=O)[C@]12C[C@H](CC(=O)NCCCN3CCCC3=O)C(=O)N(Cc3ccccc3)C1=C[C@H](C(C)(C)C)O[C@@H]2C	/	-0.8	0.9	-1.0	-0.8
COC(=O)[C@]12C[C@H](CC(=O)NCC34CC5CC(CC(C5)C3)C4)C(=O)N(CCC3=CCCCC3)C1=C[C@H](C(C)C)O[C@@H]2C1CC1	/	-0.5	-2.4	-1.8	0.2
COCCCN1CC23C=CC(O2)C(C(=O)O)C3C1=O (centres undefined)	-3.1	-0.5	0.6	-0.4	-2.2
Nc1nc(-c2cc3ccccc3o2)cs1	5.2*	2.5	9.3	-0.2	3.4
CCNC(=O)C1(C)CCCN(C(=O)c2cccc(C)c2C)C1 (centres undefined)	/	-0.5	-1.1	-1.0	0.0
N/C(=N\OC(=O)c1ccccc1F)c1cccc([N+](=O)[O-])c1	5.4*	1.2	1.6	-0.7	0.3
Cc1cccc(OCC(=O)Nc2ccc3c(c2)OCO3)c1C	0.5	0.5	2.1	-0.7	-1.1
COc1cccc(NC(=O)COC(=O)c2nc3nccc(C)n3n2)c1	1.2	-0.3	2.6	-1.5	-1.2
Nc1[nH]c(C(=O)c2ccccc2)c(-c2ccc3ccccc3c2)c1C(=O)NC1CC1	/	-0.2	1.2	-0.8	2.9
O=C(Nc1ccc2ccccc2c1)c1ccc(Cl)cc1Cl	0.2	2.4	10.7*	0.2	5.4
Cc1ccc(C(=O)N/N=C/c2cccnc2)cc1Cl	-0.7	0.5	-1.0	1.7*	-1.3
CC(OC(=O)c1ccc(Cl)nc1)C(=O)NC1(C#N)CCCCC1 (centres undefined)	4.5*	-1.0	1.4	-0.9	-1.0
O=C(NC1C(=O)NNC1c1ccccc1)c1ccc(F)cc1 (centres undefined)	0.7	0.7	-2.5	-0.7	-0.3
COc1ccc(-n2cc(CNCCc3cnc[nH]3)c(-c3cccc(F)c3)n2)cc1	-0.3	0.6	2.9	-1.1	-0.6
CC(C)(C)Nc1nc2cc([N+](=O)[O-])ccc2o1	-0.5	0.3	0.0	-1.0	0.4
N#Cc1ccccc1COC(=O)c1cc(=O)c2ccccc2o1	1.6	0.0	2.3	-0.8	6.4*
Cc1ccc(Cc2c(-c3ccccc3)nc3cc(C)ccn23)cc1	2.3	3.2	10.8*	1.3*	4.0
Cc1cc(C)c(C#N)c(SCC(=O)Nc2cc(C)on2)n1	1.7	3.4	10.5*	-0.3	2.9
CCOc1ccccc1C(=O)NN1C(=O)CCC1=O	3.2	-0.4	3.5	1.0*	3.6
C[C@H](NC(=O)[C@@H]1CCCN1C(=O)OC(C)(C)C)c1ccccc1	/	-0.9	6.4	-0.3	0.9
CCCC(=O)Nc1ccc(Nc2ccccc2)cc1	0.4	0.0	-0.7	-0.9	-1.0
O=C1CCc2cc(S(=O)(=O)NC(Cc3ccccc3)C(=O)NCCC3=CCCCC3)ccc2N1 (centres undefined)	4.3*	-0.6	0.0	-1.8	-2.2
SMILES	DAX1 inh-1	DAX1 inh-2	hgDAF12 agonist	ssDAF12 agonist	hcDAF-12 act
COc1ccccc1-c1cccc([C@@H]2C[C@H]3[C@H](CON3C)CN2C(C)=O)c1	-1.4	3.7*	0.8	-1.6	-1.4
CN(CC(=O)Nc1c(Cl)cccc1Cl)C(=O)Cc1ccc(S(=O)(=O)N2CCOCC2)s1	-0.7	-0.1	-4.3	-0.4	0.6
CCOC(=O)CC(=O)CSc1nc2c(cc1C#N)CCCCC2	0.8	3.1	11.2*	0.8	5.5
O=C(Nc1ccc2c(c1)OCCO2)c1c(F)cccc1F	1.6	/	/	/	/
COc1ccc(-c2cc(C(=O)N3CCOCC3)no2)cc1	-0.9	2.8	10.0	1.3*	4.7
O=C(CCl)N(c1ccccc1)C1CCCCC1	-4.8	-4.8	-5.7	-2.4	-2.8
COc1cccc(C(=O)Nc2ccc3[nH]ncc3c2)c1	2.7	1.6	10.5*	-0.1	4.8
N/C(=N\OC(=O)c1ccco1)c1cccc(Br)c1	2.5	2.7	8.4	0.1	6.1*
Cc1nc(NC(=O)c2ccc(F)cc2)nc2cc3c(cc12)OCO3	2.6	0.5	2.1	-1.5	-0.6
CCN(CC1CCCO1)C(=O)c1cc(COc2cc(C)c(Cl)c(C)c2)on1 (centres undefined)	0.5	0.3	7.3	1.5*	4.6
CCOC(=O)N1CCN(C(=O)c2ccc3nc(N4CCCCC4)sc3c2)CC1	-0.2	-0.3	1.1	-1.0	-0.6
C[C@H](NC(=O)[C@H](Cc1ccccc1)n1c(=O)[nH]c2ccccc2c1=O)C(=O)N1CCC(C(=O)O)CC1	4.9*	0.0	-0.8	-1.6	0.2
CCCN1C(=O)C(NC(=O)c2ccncc2)(C(F)(F)F)C2=C1CC(C)(C)CC2=O (centres undefined)	-0.6	0.2	1.6	0.9*	3.6
CCOc1ccc(/C=N/n2c(-c3ccccc3)n[nH]c2=S)cc1	5.8*	-0.2	-0.1	-0.7	-1.8
c1cncc(Nc2nc(-c3cccs3)cs2)c1	1.9	/	/	/	/
NC(N)=NN=C(c1ccc(F)cc1)c1ccc(C(F)(F)F)cc1	1.2	1.6	-5.4	-0.2	-0.1
COC(=O)c1ccc2nc(C3CCCCC3)c(Cc3ccccc3C(F)(F)F)n2c1	/	3.6*	1.6	-0.5	2.1
FC(F)(F)c1cc(Cc2nc3ccccc3n2C(CCc2ccccc2)c2nc3ccccc3[nH]2)cc(C(F)(F)F)c1 (centres undefined)	/	3.9*	5.5	-1.5	0.1
CCCCC(=O)N(C)c1c(CC)nc2c(OCC(=O)N3CCOCC3)cccn12	/	1.0	-1.9	-1.0	-1.3
COc1ccc(S(=O)(=O)N2CCOCC2)cc1NC(=O)c1ccc(SC)cc1OC	0.5	-0.8	0.7	-0.8	-2.3
COC(=O)c1ccc(COc2ccc(C(C)(C)C)cc2)o1	0.9	1.2	5.2	-0.9	1.0
CC(C)NC(=O)C1C(c2ccc(C(F)(F)F)cc2)=Nc2ccccc2N1C(=O)c1ccccc1 (centres undefined)	/	2.9	6.0	1.5*	4.0
O=C(Cc1cccs1)N(CC1CCCO1)C1(C(=O)NC2CCCC2)CCCCC1 (centres undefined)	-0.1	-1.1	2.4	-1.6	-1.4
COc1ccc(NC(=S)NC(=O)/C=C/c2ccco2)cc1	4.8*	0.3	9.6	-1.0	0.9
COc1ccccc1-c1cc(C(=O)N2CCCC2)no1	2.8	2.5	9.2	0.4	6.5*
COc1ccc(NC(=O)c2cnc3sccn3c2=O)cc1	-0.1	1.6	8.2	0.9*	4.5
